We go through 36 molecules from PubChem BioAssay AID2113 (National Center for Advancing Translational Sciences (NCATS), 2009).

Inconclusive results are not listed. Where a call stands in place of a potency, no number is given. Calls of active or inactive are those of the source. Calls come from the whole dose curve; as a rule, active = well fitted curve in either direction with a large enough effect; inconclusive = small, poorly fitted or top-dose-only effect; inactive = no such curve, though single readings can be large or run the other way. Residues, ends and D or L forms follow the SMILES beside them.
Potency is the fitted concentration of half-maximal effect.

This experiment has as its target Lysosomal alpha-glucosidase (Homo sapiens) (UniProt P10253). As to the kind of experiment: Confirmation of Inhibitors and Activators of Human alpha-Glucosidase From Spleen Homogenate.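 For potency: fluorescence of 4-methylumbelliferone released from a fluorogenic glucopyranoside substrate at pH 5.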 The conditions noted are these: alpha-glucosidase enzyme activity; series mostly up to 60.5 µM. The procedure, abridged:
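Fluorogenic assay using human spleen homogenate (1 ug) as enzyme source with 1 mM 4-methylumbelliferyl-alpha-D-glucopyranoside, pH 5.0 citrate buffer, 40 min at 37 C. 4-MU read (Ex 365/Em 440) after NaOH/glycine stop; AC50 from Hill fits.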
For `O=S(=O)(c1ccc(Cl)cc1)N1CCN(c2nc(Nc3cc(Cl)ccc3O)nc3ccccc23)CC1`, the Potency entry is “inactive”.
The entry for `O=C(O)C[C@@H]1C(=O)O[C@@H]2C(COC(=O)c3cc(O)c(O)c(O)c3)O[C@@H](OC(=O)c3cc(O)c(O)c(O)c3)[C@@H](OC(=O)c3cc(O)c(O)c4c3[C@H]1[C@H](O)C(=O)O4)[C@H]2OC(=O)c1cc(O)c(O)c(O)c1` (stereo partly specified) is “inactive”; for `O=C(Nc1ccc(OCC(=O)N2CCN(S(=O)(=O)c3ccccc3)CC2)cc1)c1ccco1` it is “inactive”; for `NC(=S)NN=C1c2cc(S(=O)(=O)N3CCOCC3)ccc2-c2ccc(S(=O)(=O)N3CCOCC3)cc21` it is “inactive”.
Next, `O=C(Nc1cc(S(=O)(=O)N2CCOCC2)ccc1N1CCCC1)c1cc(=O)[nH]c2ccccc12`: “inactive”; `CCC1C(=O)NCCN1Cc1nc(-c2ccc(C)s2)oc1C` (stereo unspecified): “inactive”; `CC(=O)c1ccc(N2CCN(S(=O)(=O)c3ccc4c(c3)CCCN4C(C)=O)CC2)cc1`: “inactive”.
Take `Cc1ccc(CCNC(=O)CNC(=S)N(Cc2ccccc2)Cc2cccnc2)cc1`: the Potency result was “inactive”.
The entry for `O=S(=O)(c1ccc(O)cc1)N1CCOCC1` is “inactive”.
The figure for `CCCN1CNc2c(c(=O)[nH]c(=S)n2CCc2cc(Cl)cc(Cl)c2)C1` is 7.94 µM (active).
The entry for `CCCC[C@H](NC(=O)[C@@H]1CCCN1C(=O)[C@H]1CCCN1C(=O)[C@H](Cc1ccccc1)NC(=O)[C@@H](Cc1c[nH]c2ccccc12)NC(=O)[C@H](C)NC(=O)[C@H](CCCN=C(N)N)NC(=O)OC(C)(C)C)C(N)=O` (HELM PEPTIDE1{[CC(C)(C)OC(=O)[*:2]].R.A.[dW].F.[dP].P.[Nle].[am]}$$$$V2.0) is “inactive”; for `COC(=O)c1ccc(CSc2cc(C)c3cccc(C)c3n2)o1` it is “inactive”; for `CC(C)NCC(O)COc1cccc2[nH]ccc12` (stereo unspecified) it is “inactive”.
Consider `O=C(c1cccc2ccccc12)N1CCN(S(=O)(=O)c2ccccc2)CC1`, for which the Potency result is “inactive”.
Next, `OCCNc1nc(-c2cccs2)nc2ccccc12`: “inactive”.
Next, `Cc1ccc2c(c1)c1ncnc(N3CCC4(CC3)OCCO4)c1n2C`: “inactive”.
The entry for `CC(C)(C)OC(=O)NCCCC[C@H](NC(=O)c1nc[nH]c1C(=O)NCc1ccccc1)C(=O)OC(C)(C)C` is “inactive”; for `O=C(O)Cn1nnnc1SCC(=O)Nc1ccc(OC(F)(F)F)cc1` it is “inactive”; for `CCCN1CNc2c(c(=O)[nH]c(=O)n2CCc2ccc(OC)c(OC)c2)C1` it is 17.8 µM (active).
On to `CCNc1sc(C(=O)c2cccs2)c(N)c1-c1nc2ccccc2s1`, for which the Potency entry was “inactive”.
Regarding `CC1OC(OC2C(CO)OC(OC3C(CO)OC(O)C(O)C3O)C(O)C2O)C(O)C(O)C1NC1C=C(CO)C(O)C(O)C1O` (stereo unspecified), the Potency entry is “inactive”.
Consider `O=c1[nH]cc(C#Cc2ccccc2)c2ncncc12`, for which the Potency entry was “inactive”.
For `Cc1ccc(-c2nc(-c3cc4ccccc4oc3=O)sc2C)cc1`, the Potency entry was “inactive”.
Next, `CC(=O)Oc1ccc2cc(-c3nc(-c4ccccc4)c(C)s3)c(=O)oc2c1`: “inactive”; `Cc1[nH]n(C(N)=S)c(=O)c1N=Nc1ccc2ccccc2c1`: “inactive”.
In the case of `Cc1ccccc1-n1c(N)cc(=O)[nH]c1=S`, the Potency result is “inactive”.
The figure for `COc1ccc(CCn2c3c(c(=O)[nH]c2=S)CN(c2ccccc2)CN3)cc1OC` is 8.91 µM (active).
Take `CC1=CC(=C2C=CC(=O)C=C2)C=C(C)N1C`: the Potency entry was “inactive”.
As for `Cc1c(Nc2c3ccccc3nc3ccccc23)c(=O)n(-c2ccccc2)n1C`, the Potency result was “inactive”.
The entry for `CC1(C)CC(=O)c2cc(C(=O)NC3CCSC3=O)c(=O)n(-c3ccccc3)c2C1` (stereo unspecified) is “inactive”; for `O=S(=O)(c1ccccc1Br)N1CCOCC1` it is “inactive”.
The figure for `CCCN1CNc2c(c(=O)[nH]c(=S)n2CCc2cccc(Cl)c2Cl)C1` is 25.1 µM (active); for `O=c1oc2ccc(Br)cc2cc1-c1nc2c(s1)CCc1ccccc1-2` it is “inactive”.
For the molecule `CC(=O)c1ccc(N2CCN(S(=O)(=O)c3ccc4[nH]c(=O)[nH]c4c3)CC2)cc1`, the Potency result was “inactive”.
With `CC(=O)Nc1ccc(S(=O)(=O)/N=C2/NC(=O)/C(=C\c3ccco3)S2)cc1`, the Potency entry was “inactive”.
On to `COc1ccc(/C=C/c2nnc(NC(=O)CSc3ccccc3)s2)cc1`, for which the Potency result was “inactive”.
